From PubChem
In the library only some 4% were active in any assay of this set; here they are far more common.
DUSP3 inh = DUSP3 (human) phosphatase inhibition; P51452; recombinant VHR phosphatase, pNPP absorbance; inhibition, % at 13.3 µM; 290,000 compounds, 0.52% hits; AID 1654; in the data active means inhibition above about 50%
Target sequence (P51452 whole entry, looked up): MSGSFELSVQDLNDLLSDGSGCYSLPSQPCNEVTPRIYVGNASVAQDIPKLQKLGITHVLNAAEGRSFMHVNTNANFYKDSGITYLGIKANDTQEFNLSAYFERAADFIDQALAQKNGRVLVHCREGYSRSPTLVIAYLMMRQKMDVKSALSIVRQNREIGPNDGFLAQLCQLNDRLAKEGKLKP
Autofluor counter = flagged as autofluorescent in microsphere protease counterscreen. compound autofluorescence counterscreen, microsphere flow cytometry; stronger effect = higher value. fluorescence intensity (concentration not given with the values). 360,000 compounds, 3.1% hits. AID 624483; in the data active means fluorescence intensity above about 16000; inconclusive means no clear call, values can overlap the other calls
BoNT A protease = blocks Botulinum neurotoxin A light chain protease; multiplex microsphere protease substrate cleavage, flow cytometry; 360,000 compounds, 0.17% hits; inhibition, % at 10 µM; further: plate controls were buffer without enzyme for full effect and enzyme alone for no effect
Anthrax LF prot = inhibitors of Bacillus anthracis lethal factor protease | inhibition, % at 10 µM | 360,000 compounds, 0.12% hits | multiplex microsphere protease cleavage assay, LF | P15917; further: plate controls were buffer without enzyme for full effect and enzyme alone for no effect
MazF activator = activators of E. coli MazEF toxin-antitoxin RNase; P0AE70; FAM/BHQ RNA-DNA oligo cleavage fluorescence, 5 h; activation, % at 20 µM; 350,000 compounds, 0.32% hits; AID 504720; in the data active means activation above about 50%
Target sequence (P0AE70 whole entry, looked up): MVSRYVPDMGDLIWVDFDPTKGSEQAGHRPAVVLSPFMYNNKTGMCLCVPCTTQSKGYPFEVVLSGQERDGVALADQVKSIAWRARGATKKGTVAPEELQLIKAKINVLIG
BoNT-F LC inh = BoNT F light chain protease inhibition; 360,000 compounds, 0.22% hits; Multiplex microsphere protease cleavage assay, flow cytometry; inhibition, % at 10 µM; AID 588497; in the data active means inhibition above about 35%, passing the limit was not always enough; inconclusive means no clear call, values can overlap the other calls; further: plate controls were buffer without enzyme for full effect and enzyme alone for no effect
An asterisk follows results filed as active; ? = inconclusive; . = no result shown. Unless noted, no stated cut-off is given here; in the data, active means inhibition above about 30%; inconclusive means no clear call, values can overlap the other calls; inactive means below that.

SMILES | DUSP3 inh | Autofluor counter | BoNT A protease | Anthrax LF prot | MazF activator | BoNT-F LC inh
CCc1cc2c(NC(Cc3ccccc3)C(=O)O)nc(C)nc2s1 (centres undefined) | -3.2 | 3108 | 0.5 | 6.3 | 8.5 | ?
CCn1c(COc2ccccc2C)nnc1SCC(=O)Nc1ccc2c(c1)OCCO2 | -12.1 | 20676* | ? | 1.5 | -2.2 | -2.2
Cc1ccc(NC(=S)N2CCC(NC(=O)c3cccc(F)c3)CC2)cc1 | 54.8* | 5894 | -1.3 | -4.2 | 0.0 | 1.2
Cc1cc(C(=O)Nc2ccccn2)cs1 | 13.4 | 22600* | 0.1 | -2.3 | 2.9 | 0.4
C/C(=N\OC(=O)Nc1ccccc1)c1ccc(C)cc1 | . | 6293 | -0.6 | -5.8 | 4.9 | -14.1
CN1C(=S)SC(C)(NO)C1(C)C (centres undefined) | -8.6 | 18153* | -8.8 | -6.4 | -0.7 | -11.0
O=C(CSCC(=O)Nc1cccc2ccccc12)Nc1cccc2ccccc12 | -18.9 | 4775 | 0.3 | 1.6 | -9.6 | -9.5
COc1ccc(C2C(C(=O)OCC3CCCO3)=C(C)NC3=C2C(=O)CC(c2ccco2)C3)cc1O (centres undefined) | 14.7 | 23267* | -0.5 | -2.4 | -2.9 | -1.1
O=C1N/C(=C\c2ccc(O)cc2)C(=O)c2ccccc21 | 10.5 | 19019* | 4.6 | -8.2 | 7.2 | 5.3
CN1CCN(c2cc(CNC[C@H]3O[C@@H](n4cnc5c(=O)[nH]c(N)nc54)[C@H](O)[C@@H]3O)ccc2F)CC1 | . | 6540 | -0.1 | 4.5 | . | -10.5
C=CCNC(=O)c1oc2ccc(S(=O)(=O)N(CC)CC)cc2c1C | -21.4 | 24786* | -4.0 | -2.1 | -3.5 | -5.1
Cc1ccc(NC(=O)CNc2cccc(C)c2C)c(C)c1 | 10.9 | 4019 | 1.1 | 1.1 | 5.5 | -19.3
COc1ccc(CNC(=O)c2noc3c2CCCCC3)cc1 | 14.5 | 21035* | -1.2 | -4.5 | -2.5 | -1.5
CCOC(=O)c1cc(-c2csc(-c3cccc(Cl)c3)n2)on1 | 7.7 | 4210 | 3.2 | -14.8 | -15.1 | ?
CCOC(=O)CNC(=S)N(Cc1cccs1)C1CCCCC1 | 4.0 | 2634 | -0.7 | -0.6 | 1.8 | -2.2
CCN(CC)CCOc1nc(C)nc2c1oc1ccccc12 | 17.3 | 4333 | -0.8 | -6.6 | 5.2 | 11.3
CCc1ccc(N2CC(C(=O)Nc3ccc(C)c(S(=O)(=O)N4CCOCC4)c3)CC2=O)cc1 (centres undefined) | 14.6 | 22656* | -1.2 | -11.1 | 2.4 | -5.5
COc1ccc2c(c1)-c1c(sn(-c3ccc(OC)c(OC)c3)c1=S)C(C)(C)N2 | 42.0 | 4478 | -2.2 | -5.1 | -6.8 | -7.1
Cc1ccc(NC(=O)CN(C)S(=O)(=O)c2cccc3nsnc23)cc1 | -16.2 | 2491 | -0.3 | 1.7 | -2.7 | 7.3
Cc1ccc(-c2[nH]nc3c2C(c2ccsc2)C(C#N)=C(N)O3)cc1 (centres undefined) | 19.0 | 9623 | -1.4 | -12.7 | -8.8 | -9.4
COc1ccc(C(=O)NCC(=O)Nc2ccc(F)cc2)cc1OC | 22.3 | 16515* | ? | -0.3 | 1.0 | -1.6
CC(=O)Nc1cccc(C(=O)N/N=C/c2cccc(C)n2)c1 | -5.7 | 3846 | 1.8 | -2.9 | 5.9 | 45.5*
Cc1cccc(N=Nc2c(N)n[nH]c2-c2ccc(Cl)cc2)c1 | 17.8 | 20404* | 0.6 | -6.3 | -8.4 | -2.4
Cc1cc(Cl)ccc1OCC(=O)NCc1ccncc1 | 2.2 | 8121 | -0.2 | -4.6 | 8.1 | -3.3
O=C(NCc1ccco1)c1cc(-c2ccc3c(c2)OCO3)on1 | 7.6 | 17176* | -4.3 | -2.9 | -1.8 | -6.5
SMILES | DUSP3 inh | Autofluor counter | BoNT A protease | Anthrax LF prot | MazF activator | BoNT-F LC inh
O=C(NC(=S)Nc1nc(-c2ccccc2)cs1)c1cccnc1 | -1.0 | 4212 | -2.0 | -5.6 | -13.2 | -11.3
CCN(CC)S(=O)(=O)c1ccc(-c2nnc(SCC(=O)N3CCOCC3)o2)cc1 | 9.5 | 10108 | 0.4 | -0.8 | 5.6 | 0.9
CCn1cc(C(=O)c2cccs2)c2ccccc21 | 20.2 | 16945* | -3.9 | -8.6 | 0.8 | -3.6
Cc1cc(C(F)(F)F)c(C#N)c(SCC(=O)NC(C)(C)C)n1 | -19.2 | 25162* | -3.6 | -1.9 | 4.2 | -7.3
O=C(CCN1C(=O)/C(=C/c2ccc(F)cc2)SC1=S)NC1CCS(=O)(=O)C1 (centres undefined) | -14.4 | 6110 | -1.8 | -3.2 | 7.3 | -4.8
c1ccc(OCCCCN2CCOCC2)cc1 | 20.2 | 16576* | -0.6 | -1.8 | 7.3 | 0.9
Cc1c(NC(=O)c2cc(=O)[nH]c3ccccc23)c(=O)n(-c2ccccc2)n1C | -8.8 | 17099* | -2.7 | -0.4 | 7.0 | -5.3
COc1ccc(NC(=S)N(CCN2CCOCC2)Cc2cc3cc4c(cc3[nH]c2=O)OCO4)cc1 | 7.2 | . | . | . | . | .
CC(C)Cc1nc2oc3c(NCC4CCCO4)ncnc3c2c2c1CCC2 (centres undefined) | 8.1 | 18869* | ? | 1.7 | -11.5 | 2.8
Cc1ccc(-n2c(N)c(C(=O)NCc3ccco3)sc2=S)cc1 | 4.9 | 2957 | -1.0 | -5.5 | -5.9 | 3.0
Cc1cc(NC(=O)c2cc3nc4c(c(C(F)(F)F)n3n2)CCc2ccccc2-4)no1 | 11.7 | . | . | . | . | .
CCCCC(=O)Nc1ncc(Br)s1 | 2.6 | 21554* | 6.9 | 0.1 | 5.8 | 5.7
CN1CCCN(S(=O)(=O)c2ccc(O)c(C(=O)O)c2)CC1 | -6.7 | 3161 | -0.2 | 5.3 | 3.3 | -3.5
CCOC(=O)COc1ccc(S(=O)(=O)Nc2cccc(SC)c2)cc1 | 21.3 | 21447* | -2.6 | -0.4 | -15.5 | -4.7
CCC(=O)c1cn(Cc2ccccc2C#N)c2ccccc12 | 7.2 | 23775* | -1.7 | -0.1 | 1.9 | -1.3
CNC(=O)c1cc2ncc(C(F)(F)F)cc2s1 | 23.8 | 2677 | -0.9 | -2.3 | 8.7 | -11.9
Cc1ccc(C(=O)NNC(=O)CSc2nnc(-c3ccncc3)n2C)cc1 | 35.6 | 16351* | 0.4 | 0.1 | 9.0 | -0.1
COc1ccc(OCC(=O)Nc2ccc(S(=O)(=O)Nc3nc(C)cc(C)n3)cc2)cc1 | 28.2 | 4627 | -0.1 | -0.1 | -1.5 | -0.6
CCn1cc(C(=O)C(F)(F)F)c2ccccc21 | 36.7 | 22281* | 1.3 | 0.2 | -2.7 | 2.1
O=C1c2ccccc2-c2c1cccc2C(=O)N1CCCCC1 | 4.2 | 3117 | 1.4 | 6.1 | 3.4 | 1.8
CCc1cc2c(SCC(=O)c3ccccc3)ncnc2s1 | -1.0 | 3179 | -0.6 | -4.9 | -8.4 | -14.1
COC(=O)[C@H](Cc1ccccc1)NC(=O)NCCc1ccc(F)cc1 | 5.4 | . | . | . | -4.5 | .
